Measured values from ChEMBL document CHEMBL1961873, “Compounds: GSK PKIS; Assays: Nanosyn kinase panel” (2012).

How the values were obtained:
[1] = target: T1, 3-phosphoinositide-dependent protein kinase 1 (Homo sapiens) (UniProt O15530); details: at 0.1 µM;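 also: values are mean inhibition of PDK1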
T1 sequence (whole entry): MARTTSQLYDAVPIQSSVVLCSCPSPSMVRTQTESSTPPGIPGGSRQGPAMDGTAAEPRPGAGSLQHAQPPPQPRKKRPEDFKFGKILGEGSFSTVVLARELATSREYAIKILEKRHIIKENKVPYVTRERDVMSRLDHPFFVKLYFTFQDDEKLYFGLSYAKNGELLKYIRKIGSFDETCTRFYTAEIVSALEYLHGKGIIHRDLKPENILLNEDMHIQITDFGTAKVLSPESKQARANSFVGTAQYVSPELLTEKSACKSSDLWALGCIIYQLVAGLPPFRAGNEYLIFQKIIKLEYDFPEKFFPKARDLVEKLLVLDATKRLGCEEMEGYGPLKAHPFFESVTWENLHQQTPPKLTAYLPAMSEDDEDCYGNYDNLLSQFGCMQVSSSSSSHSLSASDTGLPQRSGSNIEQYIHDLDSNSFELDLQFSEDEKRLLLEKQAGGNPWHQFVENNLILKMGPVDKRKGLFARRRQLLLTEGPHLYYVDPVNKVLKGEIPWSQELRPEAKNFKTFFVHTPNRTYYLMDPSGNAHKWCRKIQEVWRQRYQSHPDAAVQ

[2] = target: cAMP-dependent protein kinase catalytic subunit alpha (Homo sapiens) (UniProt P17612); details: at 0.1 µM
[3] = target: cAMP-dependent protein kinase catalytic subunit alpha (Homo sapiens) (UniProt P17612); details: at 1 µM
[4] = target: Protein kinase C alpha type (Homo sapiens) (UniProt P17252); details: at 0.1 µM
[5] = target: Protein kinase C alpha type (Homo sapiens) (UniProt P17252); details: at 1 µM
[6] = target: Protein kinase C beta type (Homo sapiens) (UniProt P05771); details: at 0.1 µM
Sequence of Protein kinase C beta type (Homo sapiens) (P05771 2-671 limits assumed): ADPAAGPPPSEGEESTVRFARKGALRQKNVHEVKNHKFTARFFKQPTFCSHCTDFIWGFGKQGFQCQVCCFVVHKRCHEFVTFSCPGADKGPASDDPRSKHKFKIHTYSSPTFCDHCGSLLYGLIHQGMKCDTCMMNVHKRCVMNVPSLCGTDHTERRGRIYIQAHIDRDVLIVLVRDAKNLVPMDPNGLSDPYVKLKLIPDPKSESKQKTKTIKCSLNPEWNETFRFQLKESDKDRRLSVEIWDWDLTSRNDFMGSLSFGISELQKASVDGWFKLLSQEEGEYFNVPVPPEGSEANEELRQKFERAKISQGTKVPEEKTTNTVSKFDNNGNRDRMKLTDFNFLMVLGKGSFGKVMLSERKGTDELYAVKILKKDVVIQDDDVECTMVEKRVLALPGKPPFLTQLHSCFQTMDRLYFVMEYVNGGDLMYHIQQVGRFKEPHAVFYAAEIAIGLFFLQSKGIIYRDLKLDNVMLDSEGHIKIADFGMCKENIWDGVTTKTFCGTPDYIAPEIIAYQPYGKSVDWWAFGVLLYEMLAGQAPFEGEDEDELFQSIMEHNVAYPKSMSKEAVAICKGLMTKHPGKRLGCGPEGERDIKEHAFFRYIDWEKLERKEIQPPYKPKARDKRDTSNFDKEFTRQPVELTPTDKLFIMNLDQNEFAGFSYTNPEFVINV

[7] = target: Protein kinase C beta type (Homo sapiens) (UniProt P05771); details: at 1 µM
[8] = target: Protein kinase C eta type (Homo sapiens) (UniProt P24723); details: at 0.1 µM
Sequence of Protein kinase C eta type (Homo sapiens) (P24723 whole entry): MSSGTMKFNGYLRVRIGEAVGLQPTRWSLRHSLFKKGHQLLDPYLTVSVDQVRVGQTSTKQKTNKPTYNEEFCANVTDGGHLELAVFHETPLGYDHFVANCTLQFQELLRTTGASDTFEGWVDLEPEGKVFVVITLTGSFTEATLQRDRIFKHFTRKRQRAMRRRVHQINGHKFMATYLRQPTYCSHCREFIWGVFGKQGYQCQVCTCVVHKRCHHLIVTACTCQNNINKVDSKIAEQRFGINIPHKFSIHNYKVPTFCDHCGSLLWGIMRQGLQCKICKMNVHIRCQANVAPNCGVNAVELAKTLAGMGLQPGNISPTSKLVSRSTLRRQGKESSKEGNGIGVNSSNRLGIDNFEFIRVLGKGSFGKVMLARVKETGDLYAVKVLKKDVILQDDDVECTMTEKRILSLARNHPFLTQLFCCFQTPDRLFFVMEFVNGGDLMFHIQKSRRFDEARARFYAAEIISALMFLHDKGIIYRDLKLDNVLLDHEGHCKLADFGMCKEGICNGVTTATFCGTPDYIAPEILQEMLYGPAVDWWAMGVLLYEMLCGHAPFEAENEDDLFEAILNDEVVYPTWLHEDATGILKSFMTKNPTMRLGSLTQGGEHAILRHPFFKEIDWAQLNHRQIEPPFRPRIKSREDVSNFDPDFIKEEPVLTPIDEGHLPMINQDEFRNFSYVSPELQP

[9] = target: Protein kinase C eta type (Homo sapiens) (UniProt P24723); details: at 1 µM
[10] = target: Protein kinase C gamma type (Homo sapiens) (UniProt P05129); details: at 0.1 µM
[11] = target: Protein kinase C gamma type (Homo sapiens) (UniProt P05129); details: at 1 µM
[12] = target: T2, Protein kinase C iota type (Homo sapiens) (UniProt P41743); details: at 0.1 µM
T2 sequence (whole entry): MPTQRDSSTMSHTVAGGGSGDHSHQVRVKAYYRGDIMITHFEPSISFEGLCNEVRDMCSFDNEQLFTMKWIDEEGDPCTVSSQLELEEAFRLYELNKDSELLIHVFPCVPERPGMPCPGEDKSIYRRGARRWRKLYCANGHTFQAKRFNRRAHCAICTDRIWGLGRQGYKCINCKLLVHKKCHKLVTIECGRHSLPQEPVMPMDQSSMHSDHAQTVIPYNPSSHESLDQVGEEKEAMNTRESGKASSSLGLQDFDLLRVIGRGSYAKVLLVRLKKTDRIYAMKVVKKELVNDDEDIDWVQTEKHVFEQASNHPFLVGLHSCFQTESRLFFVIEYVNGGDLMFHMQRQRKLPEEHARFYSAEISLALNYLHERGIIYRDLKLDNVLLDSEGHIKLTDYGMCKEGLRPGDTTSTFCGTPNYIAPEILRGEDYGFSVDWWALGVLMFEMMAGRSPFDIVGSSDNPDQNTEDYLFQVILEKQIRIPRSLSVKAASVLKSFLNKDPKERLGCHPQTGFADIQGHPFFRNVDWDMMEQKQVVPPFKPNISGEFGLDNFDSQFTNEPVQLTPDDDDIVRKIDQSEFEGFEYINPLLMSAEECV

[13] = target: T2, Protein kinase C iota type (Homo sapiens); details: at 1 µM
[14] = target: Protein kinase C theta type (Homo sapiens) (UniProt Q04759); details: at 0.1 µM
Sequence of Protein kinase C theta type (Homo sapiens) (Q04759 whole entry, looked up): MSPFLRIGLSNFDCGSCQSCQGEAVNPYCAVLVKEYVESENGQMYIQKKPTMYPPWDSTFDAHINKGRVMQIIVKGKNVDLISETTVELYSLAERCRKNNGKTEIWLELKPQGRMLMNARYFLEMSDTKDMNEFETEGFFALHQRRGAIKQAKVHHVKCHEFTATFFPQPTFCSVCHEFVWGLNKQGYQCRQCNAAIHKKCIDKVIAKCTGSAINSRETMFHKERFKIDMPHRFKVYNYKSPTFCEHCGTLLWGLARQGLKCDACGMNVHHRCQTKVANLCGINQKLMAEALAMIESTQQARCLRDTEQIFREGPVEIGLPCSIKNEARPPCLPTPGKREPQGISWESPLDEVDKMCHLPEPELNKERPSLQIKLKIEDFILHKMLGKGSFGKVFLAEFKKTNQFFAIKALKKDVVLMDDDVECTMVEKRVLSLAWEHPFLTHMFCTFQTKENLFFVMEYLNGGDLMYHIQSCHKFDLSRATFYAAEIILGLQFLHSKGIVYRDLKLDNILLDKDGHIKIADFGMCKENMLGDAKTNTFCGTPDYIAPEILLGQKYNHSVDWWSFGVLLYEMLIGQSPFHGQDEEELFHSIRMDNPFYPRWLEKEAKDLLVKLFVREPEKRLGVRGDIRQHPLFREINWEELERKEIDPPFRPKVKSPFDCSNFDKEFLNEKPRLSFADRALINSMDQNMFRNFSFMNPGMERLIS

[15] = target: Protein kinase C theta type (Homo sapiens) (UniProt Q04759); details: at 1 µM
[16] = target: Protein kinase C beta type (Homo sapiens) (UniProt P05771); details: at 0.1 µM; remark: listed apart in the source
[17] = target: Protein kinase C beta type (Homo sapiens) (UniProt P05771); details: at 1 µM; remark: listed apart in the source
[18] = target: T3, Serine/threonine-protein kinase D1 (Homo sapiens) (UniProt Q15139); details: at 0.1 µM
T3 sequence (whole entry): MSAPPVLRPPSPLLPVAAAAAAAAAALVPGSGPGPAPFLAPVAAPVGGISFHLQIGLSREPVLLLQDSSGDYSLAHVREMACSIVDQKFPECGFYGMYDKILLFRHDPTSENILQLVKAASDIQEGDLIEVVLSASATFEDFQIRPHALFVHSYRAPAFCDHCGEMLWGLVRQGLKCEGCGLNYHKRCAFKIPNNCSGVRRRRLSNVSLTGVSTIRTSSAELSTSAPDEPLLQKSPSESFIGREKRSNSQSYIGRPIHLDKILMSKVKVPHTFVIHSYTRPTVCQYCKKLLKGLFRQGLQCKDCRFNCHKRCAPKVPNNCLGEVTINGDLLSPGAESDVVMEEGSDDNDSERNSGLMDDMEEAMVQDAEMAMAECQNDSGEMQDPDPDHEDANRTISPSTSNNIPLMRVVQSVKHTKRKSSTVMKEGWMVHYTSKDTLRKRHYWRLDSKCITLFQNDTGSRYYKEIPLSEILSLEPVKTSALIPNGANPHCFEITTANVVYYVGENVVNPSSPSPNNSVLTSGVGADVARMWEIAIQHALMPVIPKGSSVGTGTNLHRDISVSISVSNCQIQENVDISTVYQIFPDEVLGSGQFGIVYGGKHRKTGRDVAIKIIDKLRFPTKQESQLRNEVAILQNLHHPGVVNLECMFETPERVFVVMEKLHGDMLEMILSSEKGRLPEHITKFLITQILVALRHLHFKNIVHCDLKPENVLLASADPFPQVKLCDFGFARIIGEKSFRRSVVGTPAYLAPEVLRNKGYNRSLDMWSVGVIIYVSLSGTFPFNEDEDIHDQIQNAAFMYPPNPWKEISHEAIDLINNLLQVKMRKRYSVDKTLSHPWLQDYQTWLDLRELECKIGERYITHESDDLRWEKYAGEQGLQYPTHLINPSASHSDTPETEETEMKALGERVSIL

[19] = target: T3, Serine/threonine-protein kinase D1 (Homo sapiens); details: at 1 µM
[20] = target: T4, Serine/threonine-protein kinase D2 (Homo sapiens) (UniProt Q9BZL6); details: at 0.1 µM;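 also: reported percent inhibition values are means, part of the GSK PKIS kinase panel screen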
T4 sequence (whole entry): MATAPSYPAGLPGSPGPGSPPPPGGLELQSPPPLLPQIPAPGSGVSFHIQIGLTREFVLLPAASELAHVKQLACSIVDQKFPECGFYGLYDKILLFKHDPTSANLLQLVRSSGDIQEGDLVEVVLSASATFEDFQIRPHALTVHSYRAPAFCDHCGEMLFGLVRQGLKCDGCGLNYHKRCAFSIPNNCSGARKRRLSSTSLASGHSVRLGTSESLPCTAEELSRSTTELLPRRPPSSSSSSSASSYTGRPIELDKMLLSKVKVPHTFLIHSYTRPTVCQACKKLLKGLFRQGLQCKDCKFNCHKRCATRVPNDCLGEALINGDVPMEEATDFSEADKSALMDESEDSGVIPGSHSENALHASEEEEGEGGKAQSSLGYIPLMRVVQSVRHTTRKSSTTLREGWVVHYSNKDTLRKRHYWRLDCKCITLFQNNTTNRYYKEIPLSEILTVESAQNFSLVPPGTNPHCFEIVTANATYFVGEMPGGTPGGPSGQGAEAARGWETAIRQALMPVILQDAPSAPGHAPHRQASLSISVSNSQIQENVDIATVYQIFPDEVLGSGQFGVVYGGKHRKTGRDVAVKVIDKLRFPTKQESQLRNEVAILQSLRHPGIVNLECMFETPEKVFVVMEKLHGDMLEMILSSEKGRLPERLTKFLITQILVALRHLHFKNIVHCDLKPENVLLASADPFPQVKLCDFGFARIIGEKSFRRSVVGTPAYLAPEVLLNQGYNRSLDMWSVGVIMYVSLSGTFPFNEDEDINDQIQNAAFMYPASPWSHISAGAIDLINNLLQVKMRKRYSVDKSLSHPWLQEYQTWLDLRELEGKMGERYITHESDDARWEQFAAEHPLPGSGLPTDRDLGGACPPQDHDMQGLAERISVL

Compound	inhibition [1] [%]	inhibition [2] [%]	inhibition [3] [%]	inhibition [4] [%]	inhibition [5] [%]	inhibition [6] [%]	inhibition [7] [%]	inhibition [8] [%]	inhibition [9] [%]	inhibition [10] [%]	inhibition [11] [%]	inhibition [12] [%]	inhibition [13] [%]	inhibition [14] [%]	inhibition [15] [%]	inhibition [16] [%]	inhibition [17] [%]	inhibition [18] [%]	inhibition [19] [%]	inhibition [20] [%]
CC(=O)NCc1cccc(C#Cc2cncnc2Nc2ccc(OCc3cccc(F)c3)c(Cl)c2)c1	0.04	0.53	0.58	0.2	1.17	-0.24	3.27	1.39	3.4	-0.73	1.3	0.84	0.45	0.15	-0.29	0.7	0.37	3.28	2.11	0.45
O=C(O[C@H]1CN[C@H](C#Cc2cc3ncnc(Nc4ccc(Cc5ccccc5)cc4)c3s2)C1)N1CCOCC1	-1.22	4.03	5.91	0.96	4.81	2.02	4.66	2.47	4.45	4.28	3.28	2.08	2.38	1.84	2.2	2.68	4.05	2.54	3.43	3.17
COc1ccc2c(-c3ccnc(Nc4cccc(OC(F)(F)F)c4)n3)cnn2n1	1.72	1.61	3.17	1.34	12.7	0.08	3.07	6.47	6.9	5.4	1.65	2.36	1.45	2.59	4.8	1.08	5.19	3.42	6.19	3.92
N#Cc1c(NC(=O)c2ccc(F)cc2)sc2c1CCCC2	0.85	1.5	2.64	0.43	-0.26	-1.4	2.12	3.5	2.09	0.54	0.62	-0.52	-1.26	0.53	-0.01	1.04	0.69	1.57	2.87	3.3
CN1CCC(n2cnc(-c3ccc(F)cc3)c2-c2ccnc(Nc3ccccc3)n2)CC1	3.8	2.92	16.7	19.4	65.2	16.1	51	2.14	2.72	5.68	33.8	1.53	1.32	1.16	4.03	27.4	66.5	5.32	39.6	7.44
CCOc1ccc2c(-c3ccnc(Nc4cccc(C(F)(F)F)c4)n3)cnn2n1	-2.03	1.32	1.22	0.95	0.74	0.58	0.67	0.98	-0.29	4.45	2.94	1.45	0.72	0.84	0.7	0.45	0.29	3.34	3.21	3.62
COC(=O)c1sc(-n2cnc3cc(OC)c(OC)cc32)cc1OCc1ccccc1C(F)(F)F	1.42	1.59	0.74	0.62	1.49	-0.94	0.17	2.15	0.99	3.39	2.66	0.97	2.66	1.11	0.41	0.96	1.08	3.64	5.12	4.89
CCc1nn2ncccc2c1-c1ccnc(NC2CC2)n1	1.73	0.78	1.73	0.35	1.73	1.02	2.65	0.47	0.53	0.95	4.3	0.47	0.64	0.97	1.63	1.1	3.32	2.35	4.56	2.36
CN(C)CCOc1ccc(-c2nc(-c3ccncc3)c(-c3ccc4c(c3)CC/C4=N\O)[nH]2)cc1	0.77	1.46	4.29	0.58	1.61	1.27	11.9	1.48	3.32	1.85	3.66	3.25	3.37	2.07	2.93	0.36	3.35	3.26	6.18	2.55
COc1ccc(-c2oc3ncnc(N)c3c2-c2ccc(NC(=O)Nc3cc(C(F)(F)F)ccc3F)cc2)cc1	1.13	3.34	4.14	0.71	1.62	3.38	6.16	6.58	5.99	1.64	6.08	3.51	0.63	3.51	5.06	1.71	4.49	2.73	3.09	3.37
COc1cc(Nc2nccc(Nc3ccc4c(C)n[nH]c4c3)n2)cc(OC)c1OC	2.76	2.38	14	1.29	10.2	1.4	1.99	3.09	-1.03	3.2	5.39	1.08	3.92	1.17	-0.29	2.72	6.67	2.61	2.11	1.03
COc1ccc(-c2cc(-c3c[nH]nc3-c3ccccn3)ccn2)cc1	2.34	2.05	3.35	0.46	2.09	1.41	3.92	4.04	5.03	1.23	1.71	1.68	0.87	2.82	5.05	0.62	1.96	8.14	37.8	9.14
CCCN(CCS(C)(=O)=O)Cc1ccc(-c2ccc3ncnc(Nc4ccc(OCc5cccc(F)c5)c(Cl)c4)c3c2)o1	1.25	0.67	1.36	0.08	1.04	0.26	0.52	2.45	3.94	1.25	2.5	1.67	-0.59	0.4	0.62	1.13	2.02	1.1	2.52	0.95
Fc1ccc(-c2nn3ccccc3c2-c2ccncc2)cc1	0.82	2.55	16	0.75	3.12	8.61	37.8	1.31	3.71	-2.68	2.4	0.48	3.99	0.74	2.07	1.95	10.9	1.78	6.49	1.93
